Test results: ChEMBL document CHEMBL3988442, “University of Dundee, Small-Polar-MMV Screening Library” (2021)
For some of these results: Entries with a potency or affinity are not part of this list.

Key:
Design in all cases: scale not given: direction of the effect not stated beside the values
[1] = target: Protein translocase subunit SecA (Escherichia coli (strain K12)) (UniProt P10408); assay: Assay to Identify E. coli SecA ATPase Inhibitors; assay type: functional; settings: 30 µM
[2] = target: T1, Ubiquitin-activating enzyme e1, putative (Leishmania donovani (strain BPK282A1)) (UniProt E9BSI1); assay: Leishmania donovani Ubiquitin Activating Enzyme (LdE1); assay type: functional; settings: 30 µM
T1 sequence (whole entry): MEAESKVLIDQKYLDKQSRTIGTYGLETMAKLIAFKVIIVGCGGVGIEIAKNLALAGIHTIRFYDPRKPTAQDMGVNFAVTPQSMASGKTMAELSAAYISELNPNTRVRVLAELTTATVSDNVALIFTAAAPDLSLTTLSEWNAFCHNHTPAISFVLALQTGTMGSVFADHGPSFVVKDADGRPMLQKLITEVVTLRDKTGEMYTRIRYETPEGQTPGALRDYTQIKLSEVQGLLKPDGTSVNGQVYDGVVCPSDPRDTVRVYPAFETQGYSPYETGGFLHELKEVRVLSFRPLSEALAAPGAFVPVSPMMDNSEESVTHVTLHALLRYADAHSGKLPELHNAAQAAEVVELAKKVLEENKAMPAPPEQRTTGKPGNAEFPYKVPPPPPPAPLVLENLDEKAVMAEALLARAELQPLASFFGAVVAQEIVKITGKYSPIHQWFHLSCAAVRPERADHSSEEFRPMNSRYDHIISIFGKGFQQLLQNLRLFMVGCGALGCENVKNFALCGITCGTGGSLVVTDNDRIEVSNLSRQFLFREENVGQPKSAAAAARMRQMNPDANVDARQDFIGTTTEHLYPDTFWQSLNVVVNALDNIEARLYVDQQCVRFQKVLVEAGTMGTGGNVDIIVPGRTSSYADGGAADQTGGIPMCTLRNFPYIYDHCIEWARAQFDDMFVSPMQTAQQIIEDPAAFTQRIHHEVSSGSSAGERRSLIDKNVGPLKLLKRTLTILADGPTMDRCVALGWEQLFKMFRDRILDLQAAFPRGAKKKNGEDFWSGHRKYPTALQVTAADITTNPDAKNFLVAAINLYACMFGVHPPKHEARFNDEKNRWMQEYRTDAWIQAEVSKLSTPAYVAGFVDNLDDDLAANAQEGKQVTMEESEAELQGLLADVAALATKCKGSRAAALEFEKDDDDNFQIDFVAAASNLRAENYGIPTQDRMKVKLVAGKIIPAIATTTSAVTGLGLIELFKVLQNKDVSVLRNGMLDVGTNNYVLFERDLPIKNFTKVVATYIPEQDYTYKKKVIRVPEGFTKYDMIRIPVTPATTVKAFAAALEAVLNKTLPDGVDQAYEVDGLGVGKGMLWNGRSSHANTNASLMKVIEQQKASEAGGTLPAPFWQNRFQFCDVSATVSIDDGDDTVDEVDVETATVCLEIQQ

[3] = target: AMP-activated protein kinase, AMPK (Homo sapiens) (UniProt P54646+O43741+P54619+Q9UGJ0+Q9Y478+Q13131+Q9UGI9); assay: AMP-dependent Kinase enzyme assay. An in vitro enzyme assay that detects ADP turnover that is directly proportional to AMPK activity. This uses naive AMPK that is activated during the assay with MK-8722; assay type: functional; settings: 30 µM
[4] = target: Sialic acid-binding Ig-like lectin 9 (Homo sapiens) (UniProt Q9Y336); assay: Hs-Siglec9 ALPHAscreen SOP 20170721; settings: 10 µM
Sequence of Sialic acid-binding Ig-like lectin 9 (Homo sapiens) (Q9Y336 whole entry): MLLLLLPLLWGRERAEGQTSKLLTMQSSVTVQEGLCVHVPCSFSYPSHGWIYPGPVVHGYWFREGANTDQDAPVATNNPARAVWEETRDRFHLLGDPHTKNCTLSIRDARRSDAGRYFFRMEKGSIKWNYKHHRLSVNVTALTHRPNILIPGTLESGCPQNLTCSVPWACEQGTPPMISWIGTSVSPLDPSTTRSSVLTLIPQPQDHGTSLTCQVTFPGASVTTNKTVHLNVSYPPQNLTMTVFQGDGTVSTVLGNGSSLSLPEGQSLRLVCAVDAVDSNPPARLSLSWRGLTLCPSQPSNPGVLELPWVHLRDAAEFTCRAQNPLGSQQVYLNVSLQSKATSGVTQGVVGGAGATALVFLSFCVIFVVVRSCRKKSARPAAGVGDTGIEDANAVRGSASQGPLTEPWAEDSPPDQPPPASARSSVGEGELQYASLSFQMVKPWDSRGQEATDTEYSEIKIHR

Trypanosoma cruzi = assay: Trypanosoma cruzi phosphomannomutase and mannose-1-phosphate guanylyltransferase assay; assay type: functional; settings: 10 µM
[5] = target: T2, Arginase-2, mitochondrial (Homo sapiens) (UniProt P78540); assay: in vitro enzyme assay to detect the production of urea directly proportional to the activity of Arginase II; assay type: functional; settings: 33.3 µM; further: in the data most compounds retested in dose-response had high values
T2 sequence (whole entry): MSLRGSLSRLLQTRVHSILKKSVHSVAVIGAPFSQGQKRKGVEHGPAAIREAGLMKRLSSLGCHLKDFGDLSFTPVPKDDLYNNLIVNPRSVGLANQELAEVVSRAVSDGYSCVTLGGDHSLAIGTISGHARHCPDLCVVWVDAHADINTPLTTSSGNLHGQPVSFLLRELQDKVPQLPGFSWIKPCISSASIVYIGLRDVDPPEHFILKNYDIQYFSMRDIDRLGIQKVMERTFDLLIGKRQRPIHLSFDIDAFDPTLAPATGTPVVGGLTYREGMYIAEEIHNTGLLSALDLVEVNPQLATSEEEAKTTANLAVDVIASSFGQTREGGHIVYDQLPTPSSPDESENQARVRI

[6] = target: T3, Proteasome subunit beta (Trypanosoma cruzi) (UniProt O96673); assay: Trypanosoma cruzi proteasome chymotrypsin-like activity (TcProtChymo) assay.; further: in the data most compounds retested in dose-response had high values; assay type: functional; settings: 9.37 µM
T3 sequence (whole entry): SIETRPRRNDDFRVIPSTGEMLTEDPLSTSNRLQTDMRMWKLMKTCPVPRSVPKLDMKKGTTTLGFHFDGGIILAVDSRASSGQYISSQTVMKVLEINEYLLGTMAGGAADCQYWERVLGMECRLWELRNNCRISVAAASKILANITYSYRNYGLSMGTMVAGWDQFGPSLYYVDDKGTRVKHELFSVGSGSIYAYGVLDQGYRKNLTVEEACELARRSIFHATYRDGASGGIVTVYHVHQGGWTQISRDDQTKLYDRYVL

Homo sapiens = organism: Homo sapiens; assay: To identify inhibition of the IFN signalling (Jak-Stat) pathway via expression of an eGFP reporter gene under the control of an IFN-stimulated response element (ISRE) containing MxA promoter.; assay type: functional; settings: 30 µM
[7] = target: T4, Tyrosyl-tRNA synthetase, putative (Trypanosoma cruzi (strain CL Brener)) (UniProt Q4DSP6); assay: Trypanosoma cruzi tyrosyl tRNA synthetase (TcYRS) _High Tyrosine SOP; assay type: functional; settings: 30 µM; further: in the data most compounds retested in dose-response had high values
T4 sequence (whole entry): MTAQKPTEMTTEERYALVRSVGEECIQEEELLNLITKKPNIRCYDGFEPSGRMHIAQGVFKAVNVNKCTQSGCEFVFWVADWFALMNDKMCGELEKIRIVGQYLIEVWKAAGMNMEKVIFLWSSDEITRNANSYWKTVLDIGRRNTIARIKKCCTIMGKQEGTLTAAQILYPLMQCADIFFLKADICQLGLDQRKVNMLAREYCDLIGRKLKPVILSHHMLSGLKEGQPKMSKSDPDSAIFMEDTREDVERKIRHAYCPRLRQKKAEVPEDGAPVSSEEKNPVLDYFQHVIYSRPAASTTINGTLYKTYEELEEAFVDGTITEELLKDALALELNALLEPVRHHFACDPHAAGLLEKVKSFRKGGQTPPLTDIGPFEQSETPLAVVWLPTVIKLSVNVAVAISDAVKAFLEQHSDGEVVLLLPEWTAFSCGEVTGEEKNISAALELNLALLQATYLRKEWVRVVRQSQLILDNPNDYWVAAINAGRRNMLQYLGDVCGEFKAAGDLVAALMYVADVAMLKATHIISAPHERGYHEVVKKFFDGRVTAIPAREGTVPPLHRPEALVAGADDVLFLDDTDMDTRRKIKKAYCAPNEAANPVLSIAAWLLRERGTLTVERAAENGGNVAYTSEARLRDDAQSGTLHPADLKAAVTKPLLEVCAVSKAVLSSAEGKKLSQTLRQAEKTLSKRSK

[8] = target: T4, Tyrosyl-tRNA synthetase, putative (Trypanosoma cruzi (strain CL Brener)); assay: Trypanosoma cruzi tyrosyl tRNA synthetase (TcYRS) SOP; assay type: functional; settings: 30 µM
[9] = target: Chromo domain-containing protein 1 (Saccharomyces cerevisiae (strain ATCC 204508 / S288c) (Baker's yeast)) (UniProt P32657); assay: ScCHD-1 Enzyme Inhibition Assay; assay type: functional; settings: 30 µM; further: in the data most compounds retested in dose-response had high values
Sequence of Chromo domain-containing protein 1 (Saccharomyces cerevisiae (strain ATCC 204508 / S288c) (Baker's yeast)) (P32657 whole entry, the tested form may be a part): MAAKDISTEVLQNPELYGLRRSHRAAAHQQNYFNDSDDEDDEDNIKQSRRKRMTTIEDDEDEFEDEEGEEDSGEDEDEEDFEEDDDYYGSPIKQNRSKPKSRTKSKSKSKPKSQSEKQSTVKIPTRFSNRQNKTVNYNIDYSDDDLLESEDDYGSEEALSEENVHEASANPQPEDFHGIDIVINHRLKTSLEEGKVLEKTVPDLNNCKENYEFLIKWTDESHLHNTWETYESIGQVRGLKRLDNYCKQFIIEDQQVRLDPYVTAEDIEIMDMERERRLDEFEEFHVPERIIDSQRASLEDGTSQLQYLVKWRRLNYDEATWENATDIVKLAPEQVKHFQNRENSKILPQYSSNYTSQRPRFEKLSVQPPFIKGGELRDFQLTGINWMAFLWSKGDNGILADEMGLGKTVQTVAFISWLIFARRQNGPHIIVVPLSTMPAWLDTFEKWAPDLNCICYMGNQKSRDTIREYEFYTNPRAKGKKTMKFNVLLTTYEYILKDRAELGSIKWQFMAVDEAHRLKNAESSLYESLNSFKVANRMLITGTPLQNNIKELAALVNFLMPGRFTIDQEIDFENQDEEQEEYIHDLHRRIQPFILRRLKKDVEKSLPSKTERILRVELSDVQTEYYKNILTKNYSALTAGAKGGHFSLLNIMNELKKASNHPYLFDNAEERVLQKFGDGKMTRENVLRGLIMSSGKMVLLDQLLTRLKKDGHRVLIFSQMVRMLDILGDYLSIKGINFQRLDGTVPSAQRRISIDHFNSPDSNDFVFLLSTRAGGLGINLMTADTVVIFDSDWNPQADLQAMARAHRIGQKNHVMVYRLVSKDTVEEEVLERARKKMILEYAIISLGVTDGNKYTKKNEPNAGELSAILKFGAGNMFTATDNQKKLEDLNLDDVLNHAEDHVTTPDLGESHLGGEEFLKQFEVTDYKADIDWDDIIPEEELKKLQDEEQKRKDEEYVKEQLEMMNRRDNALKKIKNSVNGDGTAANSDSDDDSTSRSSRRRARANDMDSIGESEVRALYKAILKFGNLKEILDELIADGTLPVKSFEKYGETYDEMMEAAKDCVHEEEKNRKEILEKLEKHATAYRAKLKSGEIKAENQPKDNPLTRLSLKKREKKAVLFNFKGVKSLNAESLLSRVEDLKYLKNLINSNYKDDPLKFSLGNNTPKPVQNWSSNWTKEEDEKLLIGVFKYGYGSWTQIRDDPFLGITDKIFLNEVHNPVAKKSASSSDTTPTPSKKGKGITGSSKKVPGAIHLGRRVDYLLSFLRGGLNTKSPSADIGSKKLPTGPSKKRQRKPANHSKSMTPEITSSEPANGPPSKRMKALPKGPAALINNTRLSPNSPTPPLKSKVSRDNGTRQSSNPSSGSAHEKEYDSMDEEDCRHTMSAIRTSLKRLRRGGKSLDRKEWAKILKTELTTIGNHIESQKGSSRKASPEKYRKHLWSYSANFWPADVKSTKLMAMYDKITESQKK

Sequence of Protein translocase subunit SecA (Escherichia coli (strain K12)) (P10408 whole entry): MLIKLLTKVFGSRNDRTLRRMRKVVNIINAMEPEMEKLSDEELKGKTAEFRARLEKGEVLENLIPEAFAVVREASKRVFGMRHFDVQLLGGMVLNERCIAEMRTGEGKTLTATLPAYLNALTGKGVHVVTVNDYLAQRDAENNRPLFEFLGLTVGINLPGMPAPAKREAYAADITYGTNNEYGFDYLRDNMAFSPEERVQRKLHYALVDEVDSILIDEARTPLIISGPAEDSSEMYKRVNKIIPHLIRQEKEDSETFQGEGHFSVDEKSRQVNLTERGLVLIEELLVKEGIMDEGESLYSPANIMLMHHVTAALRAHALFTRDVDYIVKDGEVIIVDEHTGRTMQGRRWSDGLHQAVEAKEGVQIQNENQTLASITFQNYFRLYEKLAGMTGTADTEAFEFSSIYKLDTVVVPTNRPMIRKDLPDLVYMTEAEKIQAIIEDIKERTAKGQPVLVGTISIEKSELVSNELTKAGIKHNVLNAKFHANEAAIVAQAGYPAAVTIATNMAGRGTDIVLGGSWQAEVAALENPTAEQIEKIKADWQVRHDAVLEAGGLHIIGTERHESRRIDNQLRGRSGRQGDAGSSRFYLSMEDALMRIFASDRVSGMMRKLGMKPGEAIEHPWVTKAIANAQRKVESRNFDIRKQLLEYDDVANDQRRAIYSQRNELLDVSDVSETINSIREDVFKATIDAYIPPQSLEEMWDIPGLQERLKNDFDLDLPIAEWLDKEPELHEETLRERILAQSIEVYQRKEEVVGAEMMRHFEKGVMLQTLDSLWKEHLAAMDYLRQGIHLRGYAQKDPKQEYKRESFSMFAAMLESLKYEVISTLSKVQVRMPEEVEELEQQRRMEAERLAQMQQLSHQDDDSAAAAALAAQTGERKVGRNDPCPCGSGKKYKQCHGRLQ

Row | Compound | Percent Effect [1] | Percent Effect [2] | Percent Effect [3] | Percent Effect [4] | Percent Effect (Trypanosoma cruzi) | Percent Effect [5] | Percent Effect [6] | Percent Effect (Homo sapiens) | Percent Effect [7] | Percent Effect [8] | Percent Effect [9]
1 | Cc1ccc2c(ccn2CCC(=O)N2CCC(C(N)=O)CC2)c1 | -2.26% | 6.67% | 6.01% | 7.91% | -0.393% | -12.2% | 16.6% | -3.73% | 5.29% | 7.69% | -3.32%
2 | Cn1cnc2c1CCN(Cc1noc(-c3ccccc3)n1)C2 | -4.07% | 15.8% | -9.94% | 14.2% | 3.08% | -2.52% | 1.27% | -13.4% | 6.4% | 11.1% | 0.774%
3 | Cc1cc(NC(=O)NCC(O)c2ccc(Cl)cc2Cl)n(C)n1 (configuration not stated) | -2.82% | -2.63% | 1.15% | 8.57% | 0.376% | -0.383% | -2.17% | -20.8% | -0.49% | -75.6% | -5.69%
4 | CC(C)NC(=O)N1CC[C@@H]2CN(Cc3ccccc3)S(=O)(=O)[C@@H]2CC1 | -7.87% | -13.5% | 131% | -3.29% | -6.16% | 0.319% | 6.09% | 29.7% | -5.41% | -5.13% | -1.09%
5 | COC[C@@]12CCO[C@@H]1CCN(C(=O)Cc1ccccc1F)C2 | 0.597% | 19.2% | -6.38% | 8.82% | -0.595% | -3.19% | 12.2% | 5.78% | 8.33% | 11.1% | -3.06%
6 | Cn1cnc(-c2cc(C(=O)N3CCOCC3)c3ccccn23)c1 | -2.02% | 10.8% | 17.9% | -4.69% | -3.42% | 17.5% | 26.6% | -15.6% | 3.24% | 10.3% | -3.5%
7 | Cc1nc(C)c(CNC(=O)NC(c2nnc3n2CCC3)C(C)C)s1 (configuration not stated) | -6.15% | 0% | -0.521% | 1.26% | -4.1% | -2.08% | 12.8% | 8.88% | 5.94% | 11% | -0.921%
8 | CN(C)c1ccc(C(=O)NCC2(O)CCOCC2)cc1 | -4.98% | 2.7% | -2.16% | 3.55% | 3.48% | 3.33% | 13.1% | -3.96% | 5.82% | 12.2% | -5.31%
9 | Cc1nn(C)c(C)c1CC(=O)N1CCCC(n2ccnc2)C1 (configuration not stated) | -1.6% | -5.26% | -1.17% | -5.34% | -3.27% | 1.8% | -0.592% | -1.26% | 1.48% | -1.24% | -1.5%
10 | COc1ccc(CC(=O)N2CCCN(c3ccc(C#N)cc3)CC2)cc1 | -3.96% | -5.26% | 8.87% | -0.428% | -5.75% | -8.28% | 11.8% | -1.35% | -3.19% | 2.6% | -7.99%
11 | Cc1nn(C)c2c(NCc3cccnc3)nc(C3CC3)nc12 | -3.37% | 15.6% | 11.8% | 13.7% | 5.61% | 24.8% | 12.8% | 12.8% | 1.07% | 13.6% | 0.869%
12 | c1nc(COCC2CC2)c2n1CCCN(CC1CC1)C2 | -8.2% | -2.67% | 1.44% | 3.77% | -2.12% | -22.4% | -0.513% | -0.93% | -1.04% | 0% | 0.35%
13 | Cc1nc(C)n(CC2CN(Cc3cccc4c3OCCO4)CCO2)n1 (configuration not stated) | -6.14% | 18.4% | -1.72% | 0.869% | 3.46% | 1.08% | 1.78% | 2.86% | 11.3% | 28.4% | -8.32%
14 | Cc1ccc(C(=O)NC(C)CN2CCCC2=O)c(=O)[nH]1 (configuration not stated) | -6.8% | 5.48% | -5.61% | 0.134% | -2.94% | 0.455% | 12.8% | 18.2% | 1.07% | 2.5% | -0.198%
15 | CCOc1ccc(Cl)c(C(=O)N2CCN(C(=O)c3ccoc3C)CC2)n1 | -5.76% | 20.8% | -1.75% | 5.96% | -4.49% | -1.42% | 15.4% | 12.9% | 7.77% | 12.2% | -6.62%
16 | CNc1cc(C)nc(C2CN(Cc3ccc(C)nc3)CCO2)c1 (configuration not stated) | -2.49% | 4.05% | 9.63% | -3.85% | -1.19% | -0.696% | 4.84% | 0.717% | 3.23% | 3.9% | -10.8%
17 | O=C(CCn1ccccc1=O)Nc1ccc(I)cc1 | -2.63% | 2.7% | -7.9% | 21.2% | 0.684% | -0.248% | 16.6% | 5.89% | 1.07% | 6.17% | 6.86%
